Screening data (PubChem)
DRD3 agonist: activates the human D3 dopamine receptor; D3R DiscoveRx beta-arrestin cells, luminescence, 90 min; max activation, %; hit rate 0.58% among 410,000; AID 652048; in the data active means max activation above about 30%; further: 0% is about no effect
Target sequence (P35462 whole entry, looked up): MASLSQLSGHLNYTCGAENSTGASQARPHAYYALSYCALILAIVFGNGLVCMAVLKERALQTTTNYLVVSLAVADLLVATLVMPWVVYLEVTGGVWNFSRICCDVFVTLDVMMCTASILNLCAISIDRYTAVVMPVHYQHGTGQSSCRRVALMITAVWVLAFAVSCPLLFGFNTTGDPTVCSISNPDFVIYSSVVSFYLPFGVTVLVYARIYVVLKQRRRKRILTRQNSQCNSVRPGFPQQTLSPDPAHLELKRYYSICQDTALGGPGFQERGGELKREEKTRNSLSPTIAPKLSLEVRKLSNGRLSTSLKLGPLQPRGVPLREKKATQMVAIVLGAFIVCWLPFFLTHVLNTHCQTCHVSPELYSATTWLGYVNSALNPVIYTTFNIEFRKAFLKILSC
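Cells at 1500/well, incubated overnight, then treated with pinned compounds (dopamine as control) for 90 min at 37 degrees C. DiscoveRx reagent added for 30 - 60 minutes at room temperature; luminescence read.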
D3 antag: antagonists of human D3 dopamine receptor. P35462. D3R cells, DiscoveRx beta-arrestin luminescence, antagonist mode; active compounds read low. max response, negative = inhibition, %. hit rate 2.5% among 360,000. AID 652054; in the data active means max response below about -50%; inconclusive means no clear call, values can overlap the other calls; further: on the % scale 0 is the no-effect control and ±100 the full control effect
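Cells expressing the human receptor were seeded at 1500 cells/well, incubated overnight at 37 degrees C in 5% CO2, then exposed to library compounds with dopamine controls for 90 minutes at 37 degrees C before luminescent detection.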
S2 tox: viability counter-screen for ATXN expression inhibitors; S2 cells (HEK-293 line with an ATXN2-luciferase reporter) viability, CellTiter-Fluor protease fluorescence, 24 h; Potency, µM (series often up to 56.7 µM), actives largely listed as cytotoxic; hit rate 0.49% among 400,000; AID 651635; further: potency means the concentration at half of the fitted maximal effect; nearly all actives have a fitted effect of over 40% in size
ATXN2 expr inh: inhibitors of ATXN2 expression; HEK-293 ATXN2-luciferase reporter, luminescence, 24 h; AID 1745845; hit rate 0.72% among 360,000; Potency, µM (series often up to 57 µM), for inactives: top-dose activity change, negative = inhibition, actives largely listed as inhibitors; further: potency means the concentration at half of the fitted maximal effect; on the % scale 0 is the no-effect control and ±100 the full control effect; nearly all actives have a fitted effect of over 55% in size
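ATXN2-luciferase reporter cells (luciferase flanked by upstream and downstream ATXN2 gene portions) were treated 24 h at 37 °C with compounds at up to 57 uM. SteadyGlo luminescence gave expression; GF-AFC fluorescence gave viability.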
a7 integrin act: activators of alpha7 integrin expression for muscular dystrophy; hit rate 0.064% among 350,000; alpha7betagal myoblasts, beta-gal FDG fluorescence, 48 h; Potency, µM (series often up to 38.3 µM), for inactives: at the highest dose activation, usual class: activators;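 further: potency means the concentration at half of the fitted maximal effect; 100% = response of the positive control SU9516; nearly all actives have a fitted effect of over 60% in size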
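Alpha7betagal+/- myoblasts (passage 13) were plated 16-24 hr, then exposed to compounds (1:260 dilution of DMSO stock) for 48 hours at 37C. After MPER lysis, β-galactosidase reporter activity was read as FDG fluorescence (ex 480/em 540) after 30 minutes.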
IL-1B inflam inh: inflammasome signaling inhibition, IL-1 beta readout; activity change, % at 57.5 µM; THP-1 LPS/ATP IL-1B secretion, AlphaLISA, 16 h; active compounds read low; hit rate 4.7% among 360,000; in the data active means activity change below about -50%; inconclusive means mostly about -30% to -49%; further: on the % scale 0 is the no-effect control and ±100 the full control effect
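Secreted IL-1B measured by AlphaLISA bead assay after 16 h compound exposure of THP-1 cells; compounds (final up to 57.5 uM) added 1 h before LPS (250 ng/mL) and ATP (1.25 mM) stimulation; lower signal means less secretion.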
* hit, by the source's call; i = inactive; ? = inconclusive; nt = not tested or not shown. Hits are enriched below; roughly 7% of the tested compounds scored in any of these assays. Unless noted, the call rests on the fitted dose curve; in most records, active means well fitted curve in the direction sought with a large enough effect; inconclusive means small, poorly fitted or top-dose-only effect, or another doubt; inactive means no such curve, though single readings can be large; an effect the other way counts as inactive or inconclusive.

SMILES	DRD3 agonist	D3 antag	S2 tox	ATXN2 expr inh	a7 integrin act	IL-1B inflam inh
CCOc1cc(N2CCOCC2)c(OCC)cc1NC(=O)[C@H](C)NC(=O)c1ccco1	-7	-2	i	-20%	?	-13
N/C(=N\OC(=O)c1ccc([N+](=O)[O-])cc1Cl)c1ccccn1	15	4	i	?	2%	?
CC(=O)Nc1nonc1-c1nc2ccccc2n1CCC(C)C	4	1	i	-6%	11µM*	22
O=S(=O)(N(Cc1ccccc1)[C@H](CO)Cc1ccccc1)N(Cc1ccccc1)[C@H](CO)Cc1ccccc1	-2	1	i	?	-35%	3
Cc1cc(C(=O)CCl)c(C)n1-c1ccon1	-15	-14	?	77%	-63%	-95*
O=C(NCc1ccccc1)c1ccc2c(=O)[nH]c3c(C(=O)NCC4CCCO4)sc(=S)n3c2c1 (centres undefined)	-2	0	i	-9%	14%	25
Cc1c(CCOC(=O)C2C3CC4CC(C3)CC2C4)sc[n+]1CC(=O)c1ccc(Br)cc1 (centres undefined)	-19	?	nt	-33%	-18%	-85*
CC(C)C[C@H]1CN=C(Nc2ccccc2)N1CCc1cccc(F)c1	-33	-1	i	-31%	-49%	-52*
COc1ccc(CNC(=O)c2ccc3c(c2)N(Cc2ccccc2C)C(=O)c2ccccc2S3=O)cc1 (centres undefined)	-2	nt	nt	nt	nt	nt
COc1ccccc1NS(=O)(=O)c1cc(NC(=O)c2ccc(NC(C)=O)cc2)ccc1N1CCOCC1	4	0	?	7%	33%	-2
Cc1nc(-c2ccccc2)sc1-c1ccc(SCC(=O)Nc2cccc(C(F)(F)F)c2)nn1	-2	nt	nt	nt	nt	nt
Cc1ccc(Cn2c(C3CCCN3c3nc(-c4ccc(F)cc4)cs3)nc3cc(C(F)(F)F)ccc32)cc1 (centres undefined)	-1	2	?	11%	-20%	24
Fc1ccccc1N1CCN(CC2CC3C=CC2C3)CC1 (centres undefined)	12	-71*	i	-26%	-1%	12
C[C@H](CO)N1C[C@H](C)[C@H](CN(C)CC2CCCCC2)Oc2ccc(NS(=O)(=O)c3ccc(F)cc3)cc2CC1=O	15	12	28µM*	?	-28%	113
COc1ccc(C2NC(=O)C(C#N)=C(S)N2c2ccccc2)cc1OC (centres undefined)	-5	-14	i	-15%	-8%	-2
N#C/C(=C\c1ccccc1)c1nc(-c2cc3c(ccc4ccccc43)oc2=O)cs1	-8	nt	nt	nt	nt	nt
CC(Sc1nnnn1-c1ccccc1)C(=O)Nc1ccccc1-c1ccccc1 (centres undefined)	2	10	i	-6%	0%	-23
COc1ccc(-c2nc3n(n2)C(c2cccc(C)c2)C(C(N)=O)=C(C)N3)cc1OC (centres undefined)	-4	nt	i	-4%	nt	nt
O=C(NC1CCN(Cc2ccc(Cl)c(Cl)c2)CC1)c1ccccc1	-21	-99*	i	-15%	-7%	-19
O=C(NCC(c1ccc(F)cc1)N1CCOCC1)c1cccc(Br)c1 (centres undefined)	40*	-9	i	3%	-14%	?
NC(=S)NN=C1CSSC1	-3	-14	i	nt	-49%	-100*
Cc1ccsc1/C=C/C1=Cc2c(sc(NC(=O)CSc3n[nH]c(N)n3)c2C#N)C(C)(C)C1	-15	5	i	?	-53%	-63*
Cc1cc(Br)ccc1OCCCCN1CCC(C)CC1	-27	-76*	i	-15%	-40%	?
C=CCOC1=CS(=O)(=O)N(Cc2ccc(Br)cc2)c2ccc(Br)cc21	42*	-4	i	0%	3%	27
O=C(/C=C/NNC(=O)c1ccc(Cl)cc1)c1ccccc1	-5	-12	i	nt	5%	42
SMILES	DRD3 agonist	D3 antag	S2 tox	ATXN2 expr inh	a7 integrin act	IL-1B inflam inh
O=C(Nc1ccccc1)c1nn(-c2cccc(C(F)(F)F)c2)ccc1=O	-7	-23	i	-21%	11%	0
COc1cccc(NC(=O)c2c([N+](=O)[O-])cnn2C)c1	9	13	i	4%	28%	-3
COc1cccc2sc3ccc(C#Cc4ccc(N)cc4)cc3c(=O)c12	26	35	i	15%	25%	-25
CCn1c(CNc2ccc(Cl)cc2)nnc1SCc1ccccc1	-5	-20	i	-16%	10%	-76*
Cc1ccsc1/C=N/NC(=O)c1nnn(-c2nonc2N)c1-c1ccccc1	-15	?	i	8%	17%	-92*
Clc1cc2nc[nH]c2cc1Cl	37*	10	i	13%	-20%	18
CCOc1ccc(OCCNC2CCCC2)cc1	-3	-60*	i	5%	-14%	0
C[C@@H]1CN([C@H](C)CO)S(=O)(=O)c2ccc(-c3cccc(C(=O)N(C)C)c3)cc2O[C@H]1CN(C)C(=O)Nc1ccc(F)cc1	1	14	?	-21%	-25%	-14
